# In PubChem BioAssay (NCI):
# This is part of a sample that, as a whole, favours compounds with a hit. Of some 83,000 tested, about 20% had one in any assay.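 Negative percent growth values reflect cell death: -40 means 40% of the cells present at the start died, and -100 means all died.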 A number with no mark means an inactive call. Active and inactive are the calls of the source. The calls were made as follows: active = growth percent below 10; inactive = the rest.
# System: HL-60(TB) leukemia
# Assay: NCI-60 one-dose screen, 48 h (100 = growth as untreated, 0 = no growth, -100 = all killed)
# Details: 10 µM unless noted
row,Structure (SMILES),growth
1,CCSc1sc(-c2ccc(C)cc2)nc1[P+](c1ccccc1)(c1ccccc1)c1ccccc1,-47% (active)
2,Cn1nc(C(F)(F)F)cc1-c1cc(Cl)c(OCc2ccc(Cl)cc2)c(-c2ccc(Cl)c(C(F)(F)F)c2)c1O,-24.3% (active)
3,CCn1c(=O)n(C)c2c(=O)n(C)c(=O)n(C)c21,101%
4,O=c1oc2ccccc2cc1-c1nn(-c2ccccc2)cc1-c1nn[nH]n1,96.8%
5,COc1ccc(CCNc2nc(SC)nc(-c3cccc([N+](=O)[O-])c3)c2C#N)cc1OC,120%
6,CCCCC1CCc2cccc3c(SCC(=O)N(C)c4ccc(Cl)cc4)cc[n+]1c23 (stereo unspecified),91.4%
